# Assay outcomes from PubChem.
# D1 antagonist: human D1 dopamine receptor antagonism; P21728; HEK293 TREx D1 cells, calcium flux, dopamine EC80; active compounds read low; activity change, negative = inhibition, % at 10 µM; 360,000 tested, 3.2% active; in the data active means activity change below about -30%; further: on the % scale 0 is the no-effect control and ±100 the full control effect
# Target sequence (P21728 whole entry, looked up): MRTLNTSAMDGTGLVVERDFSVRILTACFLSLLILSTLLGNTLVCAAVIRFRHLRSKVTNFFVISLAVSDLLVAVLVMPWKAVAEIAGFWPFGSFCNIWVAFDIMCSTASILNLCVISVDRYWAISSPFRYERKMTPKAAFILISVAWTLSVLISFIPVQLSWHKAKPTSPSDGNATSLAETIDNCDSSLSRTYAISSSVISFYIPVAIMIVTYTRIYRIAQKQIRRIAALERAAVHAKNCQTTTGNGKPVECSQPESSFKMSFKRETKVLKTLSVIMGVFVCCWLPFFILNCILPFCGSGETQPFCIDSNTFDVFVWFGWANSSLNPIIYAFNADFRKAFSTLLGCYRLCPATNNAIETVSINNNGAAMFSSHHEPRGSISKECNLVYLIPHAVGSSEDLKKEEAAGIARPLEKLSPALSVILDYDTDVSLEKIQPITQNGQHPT
#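 Allosteric or orthosteric antagonism assessed as attenuation of the calcium response to EC80 dopamine, added 180 s after compound, in induced HEK293 Trex D1 cells loaded with no-wash calcium dye.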
# DRD3 agonist: agonists of human D3 dopamine receptor. 410,000 tested, 0.58% active. max activation, %. D3R DiscoveRx beta-arrestin cells, luminescence, 90 min; in the data active means max activation above about 30%; further: 0% is about no effect
#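 Cells at 1500/well, incubated overnight, then treated with pinned compounds (dopamine as control) for 90 min at 37 degrees C. DiscoveRx reagent added for 30 - 60 minutes at room temperature; luminescence read.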
# DRD3 antagonist: blocks the human D3 dopamine receptor; 360,000 tested, 2.5% active; max response, negative = inhibition, %; P35462; D3R cells, DiscoveRx beta-arrestin luminescence, antagonist mode; active compounds read low; in the data active means max response below about -50%; inconclusive means no clear call, values can overlap the other calls; further: on the % scale 0 is the no-effect control and ±100 the full control effect
#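 Cells expressing the human receptor were seeded at 1500 cells/well, incubated overnight at 37 degrees C in 5% CO2, then exposed to library compounds with dopamine controls for 90 minutes at 37 degrees C before luminescent detection.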
# D1 agonist: activates the human D1 dopamine receptor. P21728. 360,000 tested, 1% active. AID 504660. activation, % at 2 µM. HEK293 T-REx D1 cells, calcium flux, agonist mode; in the data active means activation above about 30%; further: 0% is about no effect
#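 Inducible HEK293 T-REx D1 cells, force-coupled to calcium signalling, were plated at 4000 cells/well with tetracycline and held overnight at 30 C. After no-wash calcium dye loading, compound-evoked calcium rise over 180 s flagged agonists.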
# D1 potentiator: human D1 dopamine receptor positive modulation; HEK293 TREx D1 cells, calcium flux, dopamine EC20 potentiation; potentiation, % at 10 µM; 360,000 tested, 0.036% active; AID 504651; in the data active means potentiation above about 30%; further: 0% is about no effect
# * marks the source's active call; other numbers are inactive results; ? = inconclusive; / = not tested or not shown. Shown are actives, neighbours in structure and some others; about 6.1% of the full set was active somewhere.
SMILES,D1 antagonist,DRD3 agonist,DRD3 antagonist,D1 agonist,D1 potentiator
COc1cccc(-n2c(C)nnc2SCC(=O)Nc2ccccc2N2CCOCC2)c1,-20,-5,9,1,-1
Oc1c(C(Nc2cccc(C(F)(F)F)c2)c2ccncc2)ccc2cccnc12 (stereo unspecified),-9,7,-54*,5,0
CC(=O)N1CCc2cc(Br)cc(S(=O)(=O)NCCc3cccc(C)c3)c21,0,-27,/,2,2
CCOc1ccc(S(=O)(=O)Nc2ccc(-c3ccc(OC)nn3)cc2)cc1,2,-13,/,20,-1
COc1cc2c(cc1OC)C(COc1ccc(F)cc1)N(C(=O)c1ccc(S(=O)(=O)N3CCCC3)cc1)CC2 (stereo unspecified),-24,5,/,1,0
CC(Sc1nc(=O)cc(N)n1CCc1ccccc1)C(=O)Nc1ccc(Cl)cc1 (stereo unspecified),-33*,1,/,16,-2
CCCn1c(=O)n(-c2ccccc2)c(=O)c2sc3ccccc3c21,2,-11,/,1,-1
Cn1nnnc1SCCNCc1ccc(OCc2ccc(Cl)cc2)cc1,-9,-16,/,46*,-1
Cc1cccc(C)c1-n1nnnc1C(c1ccnc2ccccc12)N1CCN(C/C=C/c2ccccc2)CC1 (stereo unspecified),/,-14,-116*,/,/
CCOc1ccc(OCC)c(NS(=O)(=O)c2cc(-c3cc(C)no3)ccc2C)c1,-4,-7,/,2,-2
CCN(CC)c1ccc(/C=C(\C#N)C(N)=O)cc1,8,5,-5,14,-2
CCCCC(=O)Nc1ccc(NC(=O)c2ccc([N+](=O)[O-])cc2)cc1OC,-15,-4,-11,0,-1
Cc1noc(NS(=O)(=O)c2ccc(NC(=O)COc3ccccc3Br)cc2)c1C,21,2,/,-1,3
O=C(Cn1c(C(=O)NCC2CCCO2)cc2sccc21)c1ccccc1 (stereo unspecified),-50*,8,12,1,-5
C/C=C(\C)C(=O)Nc1cccc(C2=NOC3(C2)C[C@H](C(N)=O)N(C(=O)CC#N)C3)c1 (stereo partly specified),-48*,1,55,2,-5
COc1cccc(CNC(=O)c2ccc(C)c(NC3=NC4CS(=O)(=O)CC4S3)c2)c1 (stereo unspecified),-32*,-13,0,2,1
Cn1c(CCN2CCCCC2)nc2cc(NS(=O)(=O)c3ccc(F)cc3)ccc21,-4,-4,-66*,4,-2
Cc1cccc(C(=O)N2CCc3cc(CNC(=O)c4ccnn4C)ccc32)c1,-36*,-11,/,16,-3
CCc1ccc(-n2nc(C)c3c(C)cc(=O)n(CC(=O)NCc4ccc(C)cc4)c32)cc1,0,-12,/,1,-4
N#Cc1c(C(F)(F)F)cc(-c2cccs2)nc1SCC(=O)Nc1ccc(F)cc1,5,0,/,16,-1
Cc1nc(-c2cccc(NC(=O)c3cccc(S(=O)(=O)N4CCCC4)c3)c2)cs1,-32*,-14,25,2,1
COc1ccc(N2CCN(c3nc4ccc(C)cc4n4nnnc34)CC2)cc1,-3,73*,/,0,1
Cc1ccc(NC(=O)CN2CCC(C(=O)c3ccc4c(c3)OCCO4)CC2)cc1,4,-4,-52*,3,0
Cc1ccc(NC(=O)c2c(C)oc3ccc(O)c(CN4CCCC4)c23)c(C)c1,4,0,/,1,0
CC(=O)Nc1ccc2nc3c(=O)n(C)c(=O)n(C)c3nc2c1,-5,-9,-13,34*,-3
SMILES,D1 antagonist,DRD3 agonist,DRD3 antagonist,D1 agonist,D1 potentiator
COc1cccc(NC(=S)NC(=O)Cc2ccc(Cl)cc2)c1,0,1,-2,68*,-6
Cc1ccc(S(=O)(=O)c2nc(S(=O)(=O)c3ccccc3)sc2NCCCOC(C)C)cc1,4,-2,/,4,-1
C=CCn1c(SCC)nc(O)cc1=O,8,11,10,20,6
CCN1CCN(C/C(C)=C/c2ccccc2)CC1,-4,-19,?,6,-2
CCOC(=O)N1CCC(NC(=O)c2cnn(-c3cccc(F)c3)c2-n2cccc2)CC1,6,10,/,2,-3
CNC(=O)CN1C(=O)COc2ccc(S(=O)(=O)N3CCC(C)CC3)cc21,-2,-3,/,1,-2
O=c1oc2c(CN3CCCC3)c(O)ccc2cc1-c1ccccc1,5,1,/,4,-1
COc1ccc(C(=O)N(C)CC2CCN(CCc3cccc(C(F)(F)F)c3)CC2)cc1C,-49*,-27,-77*,11,-2
Fc1ccc2[nH]c3c(c2c1)CN(C(=S)NCc1ccccc1)CC3,-38*,-5,-7,6,-4
COC(=O)C1CCN(C(c2ccccc2Cl)c2sc3nc(-c4ccco4)nn3c2O)CC1 (stereo unspecified),/,-19,/,-1,0
CCOC(=O)C1CCCN(CCCc2ccccc2)C1 (stereo unspecified),-22,-16,-65*,4,-4
Cc1cccc(CN2CCN(C(=O)c3ccccc3F)CC2)c1,-14,0,-78*,3,-3
O=C(Oc1c(CN2CCOCC2)cc(Cl)c2cccnc12)c1ccccc1F,6,-21,-85*,1,-2
CC(C)(C)OC(=O)Cc1nnc(-c2cc3ccccc3[nH]2)o1,7,/,/,3,-1
N#Cc1c(N2CCN(C(=O)c3ccco3)CC2)nc(-c2ccccc2)c2c1CCCC2,11,38*,18,3,1
COc1ccccc1OCC(=O)N(Cc1ccco1)Cc1ccccc1F,-17,-5,/,0,4
CC(=O)Nc1ccc(OCC(O)CN2CCN(c3cccc(Cl)c3)CC2)cc1 (stereo unspecified),-14,34*,-18,10,-4
Cc1ccccc1C(c1ncccc1C)N(C)C(=O)C1CCN(CCOc2ccc(Cl)cc2Cl)CC1 (stereo unspecified),/,20,-21,/,/
CCN1CCN(c2cc3c(cc2F)c(=O)c(S(=O)(=O)c2cc(C)cc(C)c2)cn3CC)CC1,-12,-16,/,-2,0
COC(=O)c1cccc(NC(=O)c2cccc(-n3cnnn3)c2)c1,/,-5,-2,/,/
COc1ccc(CNC(=O)c2ccc(CSc3nc4ccncc4n3Cc3ccccc3F)cc2)cc1,-11,-15,/,9,-3
Cn1nc(C(=O)N2CCN(c3ccccc3F)CC2)c2c1-c1ccccc1SC2,-35*,8,/,4,-3
C[C@H](CO)N1C[C@H](C)[C@@H](CN(C)S(=O)(=O)c2cn(C)cn2)Oc2c(NS(=O)(=O)c3ccccc3)cccc2C1=O,/,49*,50,/,/
CCOc1ccc(-c2nonc2NC(=O)c2oc3c(C)c(C)ccc3c2C)cc1OCC,-7,4,/,-1,0
O=C(CN1CCN(C2CCCCC2)CC1)c1ccc2cc[nH]c2c1,-36*,-9,?,1,4
